Screening data (PubChem)
Gal4-VP16 FLuc: counter-screen for ROR gamma inhibitors: Gal4-VP16 reporter | Drosophila S2 Gal4-VP16 UAS-luciferase, luminescence, 20 h | Potency, µM (titrated, usually from 53.6 µM), for inactives: at the top dose activity, negative = inhibition, most hits filed as inhibitors | actives 3.5% (n = 310,000);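 note: Gal4-VP16 expression switched on by copper sulfate through the metallothionein promoter; potency is the fitted concentration of half-maximal effect; nearly all actives have a fitted effect of over 50% in size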
TDP1 cell noCPT: qHTS for Inhibitors of human tyrosyl-DNA phosphodiesterase 1 (TDP1): qHTS in cells in absence of CPT; Potency, µM (doses to about 46.2 µM), for inactives: at the highest dose activity change, negative = growth inhibition, most hits filed as inhibitors; actives 15% (n = 420,000); AID 686978, 2013; DT40 Tdp1-/- hTDP1 cells, no CPT, ATP luminescence, 48 h; note: potency is the fitted concentration of half-maximal effect; nearly all actives have a fitted effect of over 55% in size
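Compound effects on proliferation are scored in DT40 Tdp1-/-;hTDP1 cells in the absence of CPT. ATP levels (CellTiter-Glo luminescence) are recorded after a ≥48 hr, 37 °C incubation.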
ELG1 DNA repair: inhibitors of ELG1-dependent DNA repair in HEK293T cells; HEK293T ELG1-luciferase reporter, luminescence, 16 h; DNA damage induced by 5-fluorouridine; Potency, µM (highest dose often 46.1 µM), without a hit: top-dose activity change, negative = inhibition, most hits filed as inhibitors; actives 2.3% (n = 330,000); note: potency is the fitted concentration of half-maximal effect; nearly all actives have a fitted effect of over 55% in size
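Overnight (16 hr) co-exposure of 2,000 cells/well to 5-fluorouridine and compound at 37 °C preceded detection. Luciferase was quantified via ONE-Glo luminescence; loss of signal denotes inhibition.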
DT40 TDP1 CPT: growth inhibition of DT40 Tdp1-/-;hTDP1 cells with camptothecin (screen for TDP1 inhibitors); AID 686979; chicken DT40 Tdp1-/-;hTDP1 cells + 20 nM CPT, ATP luminescence, 48 h; Potency, µM (series often up to 46.2 µM), for the others: at the highest dose activity change, negative = growth inhibition, hits mostly inhibitors; actives 12% (n = 420,000); note: potency is the fitted concentration of half-maximal effect; nearly all actives have a fitted effect of over 55% in size
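Chicken DT40 Tdp1-/- cells stably complemented with human TDP1 were seeded at 400 cells/well in medium containing 20 nM camptothecin, exposed to pin-transferred compounds, and grown at 37 °C for at least 48 hr. Viability was read as ATP luminescence.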
RORgamma inh: ROR gamma (mouse) transcription inhibition; Drosophila S2 Gal4-RORgamma UAS-luciferase reporter, 20 h; Potency, µM (top dose mostly 53.6 µM), without a hit: at the highest dose activity change, negative = inhibition, hits mostly inhibitors; actives 5.4% (n = 310,000); AID 2551; note: potency is the fitted concentration of half-maximal effect; nearly all actives have a fitted effect of over 60% in size
Target sequence (P51450 whole entry, looked up, the tested form may be a part): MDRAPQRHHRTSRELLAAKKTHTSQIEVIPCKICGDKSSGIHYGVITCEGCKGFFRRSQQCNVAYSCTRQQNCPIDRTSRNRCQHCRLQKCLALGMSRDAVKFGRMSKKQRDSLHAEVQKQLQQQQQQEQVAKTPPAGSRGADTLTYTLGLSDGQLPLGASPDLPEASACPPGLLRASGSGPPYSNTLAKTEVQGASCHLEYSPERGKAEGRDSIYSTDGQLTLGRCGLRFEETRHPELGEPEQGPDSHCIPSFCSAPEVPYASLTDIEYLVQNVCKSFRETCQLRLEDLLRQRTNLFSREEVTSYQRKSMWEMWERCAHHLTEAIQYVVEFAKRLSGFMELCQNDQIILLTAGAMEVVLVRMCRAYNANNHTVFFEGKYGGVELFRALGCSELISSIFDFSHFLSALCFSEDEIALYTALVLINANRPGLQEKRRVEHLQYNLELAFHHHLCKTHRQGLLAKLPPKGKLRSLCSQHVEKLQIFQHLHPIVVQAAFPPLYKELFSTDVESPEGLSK
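Stably transfected Drosophila Schneider cells are the test system, with ROR gamma fused to Gal4 and luciferase under UAS control; luminescence is read after 20 hr of 700 uM copper sulfate induction at ambient temperature.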
IL1B secr inh: inflammasome signaling inhibition, IL-1 beta readout | THP-1 LPS/ATP IL-1B secretion, AlphaLISA, 16 h; hits give low values | activity change, % at 57.5 µM | actives 4.7% (n = 360,000); in the data active = activity change below about -50%; inconclusive = mostly about -30% to -49%
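Secreted IL-1B measured by AlphaLISA bead assay after 16 h compound exposure of THP-1 cells; compounds (final up to 57.5 uM) added 1 h before LPS (250 ng/mL) and ATP (1.25 mM) stimulation; lower signal means less secretion.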
Active calls of the source: *; u = inconclusive; x = no result given; [ ] = another dose, or the depositor's remark. Most compounds without a hit are left out; they make up all but 21% or so of the library. Unless noted, calls come from the whole dose curve; as a rule, active = well fitted curve in the direction sought with a large enough effect; inconclusive = small, poorly fitted or top-dose-only effect, or another doubt; inactive = no such curve, though single readings can be large; an effect the other way counts as inactive or inconclusive. % is set by controls: 0 for no effect and ±100 for the full control effect.

SMILES	Gal4-VP16 FLuc	TDP1 cell noCPT	ELG1 DNA repair	DT40 TDP1 CPT	RORgamma inh	IL1B secr inh
COC(=O)C#CC(=O)OC	-10%	x	x	x	19%	x
Cc1cn(CC(=O)NCc2ccccc2)c(=O)[nH]c1=O	x	-4%	x	4%	x	21
O=C1CC2(CCN(C(=O)c3ccc(F)c(F)c3)CC2)Oc2ccccc21	x	u	-3%	29µM*	x	-11
CCOC(=O)Cn1c(C(F)(F)F)nc2nc(Cl)c(Cl)nc21	x	-28%	x	4%	x	-92*
C=CCC[C@@H](Cc1ccc(F)cc1)C(=O)OC[C@H](Cc1c[nH]c2ccccc12)NC(=O)[C@H](CC=C)CC(=O)NCCO	x	u	u	u	x	-57*
Cc1ccc(CNC(=O)CO/N=C/c2ccc(C(C)(C)C)cc2)cc1	7.9µM*	u	-17%	u	-7%[10 µM]	-2
COc1ccc2[nH]c3c(c2c1)CCN1C(=O)C(CC(=O)NCC24CC5CC(CC(C5)C2)C4)C[C@H](C(=O)N(C(C)C)C(C)C)[C@@]31C (stereo partly drawn)	x	u	-3%	u	x	-72*
CCn1c(-c2csc3c2CCC(C)C3)n[nH]c1=S (stereo not drawn)	2.8µM*	u	5%	u	2µM*	-23
CCn1c(=O)cc(OCC(=O)NCCC(C)C)c2ccccc21	0%	u	u	29µM*	-6%	-17
Cc1ccc(S(=O)(=O)Nc2nc3ccccc3nc2N2CCN(c3ccccc3F)CC2)cc1	8%	2%	-2%	3%	6%	44
Cc1ccc2nc(C)c(C(=O)N/N=C/c3cccs3)cc2c1	0%	u	17%	-10%	16%	-16
O=C(c1ccc(Cl)c(Cl)c1)N1CCC(=O)N([C@H](COCc2ccc(Cl)cc2)Cc2ccccc2)CC1	x	23µM*	x	u	x	-67*
O=C(Nc1ccc(-c2nnc(-c3ccco3)o2)cc1)C(c1ccccc1)c1ccccc1	-1%	8.2µM*	u	9.2µM*	16%	-8
O=C1CCC[C@@H]2C[C@@]3(C[C@@H]4CCN1[C@H]24)Nc1cc([N+](=O)[O-])ccc1NC3=NC1CCCCC1	x	11µM*	x	26µM*	x	-11
Cc1nn(Cc2noc(C(=O)NCc3cccc(F)c3)n2)c(C)c1Br	x	-9%	x	2%	x	x
O=C(NCc1ccc2c(c1)OCO2)c1c(-c2ccccc2)sc2ccccc12	x	u	u	u	x	27
COc1ccc(Br)cc1CNC(=O)CCc1cn(Cc2ccc(C)cc2)c2ccccc12	x	23µM*	x	u	x	x
O=C(O)CCNC(=O)c1ccc(N=Nc2ccc(O)c(C(=O)O)c2)cc1	5%	2%	x	-24%	1%[10 µM]	x
O=C(C1CC(=O)N(C2CCCC2)C1)N1CCN(c2cccc(Cl)c2)CC1 (stereo not drawn)	-6%	23µM*	9%	18µM*	21%	1
CCOC(=O)c1cccc(NC(=O)CSc2ncc3c(n2)-c2ccc(Cl)cc2N(Cc2ccccc2)S3(=O)=O)c1	x	1.5µM*	x	u	x	x
CN(C)CC(C)(C)CNS(=O)(=O)c1cccc2nsnc12	-5%	-20%	-8%	-12%	-2%	-2
Cc1cccc(-n2c(=O)c3c4c(sc3n3c(C)nnc23)CCCC4)c1	x	-19%	x	u	x	x
COc1ccccc1C1CCN(Cc2cccc3ccccc23)CC1	-1%	16µM*	-14%	u	30%	10
CC(C)NC(=O)COc1coc(CN2CCN(C(=O)c3ccco3)CC2)cc1=O	x	5%	14%	-17%	x	10
S=C(Nc1cccc(Cl)c1Cl)NC1CCN(Cc2ccccc2)CC1	u	u	-10%	21µM*	-41%	-81*
SMILES	Gal4-VP16 FLuc	TDP1 cell noCPT	ELG1 DNA repair	DT40 TDP1 CPT	RORgamma inh	IL1B secr inh
COC(=O)C1(C(=O)OC)c2ccccc2CN(S(=O)(=O)c2ccc(C)cc2)C1CC(C)=O (stereo not drawn)	x	-2%	x	6%	x	15
Cc1cccc(CNc2nc(-c3cccnc3)nc3ccccc23)c1	-22%	u	x	u	-4%	x
COc1ccccc1/C=N/NS(=O)(=O)c1ccccc1	-8%	-29%	-4%	-19%	26%	23
Cc1ccc(N2C(=O)[C@@H]3[C@H](C2=O)C2CCCN2[C@@H]3C(=O)c2ccccc2)cc1 (stereo partly drawn)	u	u	u	-18%	6.3µM*	-8
Cn1c(=O)c2c(SCC(=O)NCc3ccco3)nc(-c3ccccc3F)nc2n(C)c1=O	x	-13%	x	-8%	x	x
CCC(C)NC(=O)C1c2ccccc2C(=O)N(c2ccc(OC)cc2)C1c1ccc(OC)cc1 (stereo not drawn)	7%	21µM*	18%	u	-9%	38
O=C(Nc1ccccc1OC(=O)c1ccc(Cl)cc1)c1ccc(Cl)cc1	-4%	16µM*	u	u	35%	13
COc1ccccc1-c1cncnc1NCc1cccs1	6%	-24%	x	-2%	0%	x
COC(=O)c1c(NC(=O)C2=COCCO2)sc(C)c1C	x	u	-19%	-2%	x	-60*
COc1ccccc1C(=O)Nc1cc(Cl)ccc1-n1cncn1	-15%	0%	u	u	11µM*	-2
CCOC(=O)C1(Cc2cccc(OC)c2)CCCN(Cc2nccn2CC)C1 (stereo not drawn)	u	13µM*	-13%	15µM*	3.5µM*	-4
COc1ccccc1C(=O)N/C(=C\c1cn(C)c2ccccc12)C(=O)NCCCn1ccnc1	0%	-6%	7%	33%	-1%	u
CCOc1ccc(-n2c(SCC(=O)Nc3cccc(Cl)c3)nc3c(oc4ccccc43)c2=O)cc1	x	17%	x	8%	x	x
O=C(N/N=C/c1cccs1)c1ccc2ncccc2c1	u	-2%	u	1%	11µM*	-21
COc1cccc(CN(CCC(=O)O)Cc2cccc(OC)c2)c1	x	u	x	2%	x	16
Cc1ccc(C(=O)Nc2ccc3c(c2)OCO3)o1	-18%	16µM*	u	15µM*	-5%	22
CCCN1C(=O)c2ccccc2NC1c1cc(OC)c(OC)c(OC)c1 (stereo not drawn)	-5%	-28%	6%	-13%	u	15
